Bioassay records: PubChem, National Center for Advancing Translational Sciences (NCATS)
The list is not random: actives were taken first. Their share in the collection is about 12%.
Shiga toxin inh = inhibitors of Shiga toxin in Vero cells; actives 9.2% (n = 290,000); inhibition, % at 38.7 µM; Vero cells, Shiga toxin protein synthesis inhibition reporter; AID 2315; in the data active means inhibition mostly above about 28%, no sharp cut-off; inactive means mostly below about 43%; further: 0% is about no effect
Sm TGR inh = inhibitors of Schistosoma mansoni thioredoxin glutathione reductase; purified TGR, DTNB reduction, TNB absorbance 405 nm; Potency, µM (top dose mostly 114 µM), without a hit: top-dose activity change, negative = inhibition, actives largely listed as inhibitors; actives 3% (n = 360,000); AID 485364; active means well fitted inhibition curve with a large enough effect; inconclusive means small, poorly fitted or top-dose-only effect; inactive means no such curve, though single readings can be large or run the other way; further: potency means the concentration at half of the fitted maximal effect; on the % scale 0 is the no-effect control and ±100 the full control effect; nearly all actives have a fitted effect of over 60% in size
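TGR 20 nM + NADPH 100 uM (dispensed conc.), cpd preinc 15 min RT; start with NADPH (500 uM addition) then DTNB (15 mM addition). Kinetic TNB absorbance, 405 nm filter. Four-parameter Hill fit across titration.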
CHX counter = counter-screen for Shiga toxin inhibitors: cycloheximide protein synthesis inhibition; AID 2314; actives 12% (n = 300,000); cell reporter, cycloheximide protein synthesis inhibition counterscreen; max response, %; in the data active means max response mostly above about 13%, no sharp cut-off; inactive means mostly below about 14%; further: read at 38.3 µM for the half of the compounds with a filed dose; 0% is about no effect
FMDV inh = foot and mouth disease virus antiviral activity | FMDV antiviral cell-based qHTS | Potency, µM (series often up to 57.9 µM), inactives show at the highest dose activity change, negative = inhibition, most hits filed as inhibitors | actives 1.2% (n = 410,000); calls by dose curve; tested in HEK293T cells; further: read-out not given here; potency means the concentration at half of the fitted maximal effect; on the % scale 0 is the no-effect control and ±100 the full control effect; nearly all actives have a fitted effect of over 45% in size
Numbers without * were called inactive; ? = inconclusive; · = no result shown.

SMILES	Shiga toxin inh	Sm TGR inh	CHX counter	FMDV inh
COc1ccc2c(c1)c(=O)c(S(=O)(=O)c1ccc(C)c(C)c1)cn2CC(=O)Nc1ccccc1	·	0.4%	·	28.2%
CC(C)C(=O)Nc1ccc(NC(=O)c2ccco2)cn1	13.6	-22.2%	23.0*	53.0%
COc1ccc(-c2cc(-c3ccccc3)nc3c2COc2ccc(F)cc2-3)cc1	·	8.5%	·	-10.5%
COc1cccc(-c2nc(CS(=O)(=O)CC(=O)NC3CCCC3)c(C)o2)c1	15.1	44.7µM*	-0.6	?
Cc1nc2nc(NCc3ccc(Cl)cc3)[nH]n2c(=O)c1Cc1ccccc1	·	11.3%	·	-18.2%
Oc1ccc(-c2csc(Nc3ccc4c(c3)OCO4)n2)c(O)c1	·	·	·	21.8%
CC(C)(C)NC(=O)c1cccc(NC(=O)c2ccc3c(c2)C(=O)N(C(C)(C)C)C3=O)c1	5.1	-13.4%	1.6	25.1µM*
COCCn1c(C)cc(C(=O)COC(=O)c2cccc(O)c2)c1C	-6.7	-2.2%	-2.6	11.2µM*
Cc1ccc(C(=O)NC2CCCCNC2=O)cc1C (centres undefined)	64.5*	-1.6%	37.6*	19.6%
CCOc1ccccc1NC(=O)CSc1nc2cc(OC)c(OC)cc2c2nc(CCn3c(C)nc4ccccc43)nn12	·	-5.0%	·	-11.7%
CSc1nsc(/C=C/Nc2ccc(O)cc2C)c1C#N	27.7	-2.3%	28.3*	23.7%
CN(C)c1ccc(C(CN)c2c[nH]c3ccccc23)cc1 (centres undefined)	20.6	-13.4%	9.9	27.0%
CCC(C)(C)NC(=O)C(c1ccc(F)cc1)N(Cc1ccc(OC)cc1)C(=O)c1cnccn1 (centres undefined)	60.4*	15.7%	31.3*	63.9%
Cc1nn(C(=O)c2ccccc2)c(C)c1S(=O)(=O)N1CCCCCC1	·	-1.9%	·	21.6%
CC1CCCN(C(=O)CSc2nc3ncccc3[nH]2)C1 (centres undefined)	33.1*	35.1%	14.9*	37.1%
Cc1cccc(-c2nc(S(=O)(=O)c3ccc(Cl)cc3)c(N3CCCCCC3)o2)c1	·	4.7%	·	-14.2%
CCCS(=O)(=O)c1c(S(=O)(=O)CCC)c2c(N)cccn2c1C(=O)c1ccc(F)cc1	-4.9	22.4µM*	-2.5	-10.6%
N#Cc1nc(-c2cccs2)oc1NCc1ccccc1	29.0	-19.7%	24.2*	9.9%
CCn1c(SCC(=O)Nc2ccc(-c3nc4ccc(C)cc4s3)cc2)nnc1-c1ccccc1	58.9*	-29.4%	33.9*	·
C=C(C)CN(CC)C(=O)CCc1nnc(CCc2c[nH]c3ccccc23)o1	-7.3	-8.8%	-0.5	0.0%
O=C(O)CSc1nnnn1-c1ccc2c(c1)OCCO2	-6.4	-13.3%	-2.9	5.8%
Cc1ccc(-c2csc(Nc3ccccn3)n2)cc1	·	4.5%	35.0*	-62.3%
Cc1ccc(C)c(NC(=O)c2cc3ccccn3n2)c1	99.2*	-2.4%	26.8*	34.7%
Cc1ccc(-n2ncc(C(=O)NCCN3CCCC3)c2C2CCN(C(=O)OC(C)(C)C)CC2)cc1C	·	-24.9%	·	-6.9%
CN(Cc1ccccc1)C(=O)CCC(=O)N(C)Cc1ccccc1	113.3*	0.0%	32.4*	24.5%
SMILES	Shiga toxin inh	Sm TGR inh	CHX counter	FMDV inh
COc1ccc(-c2csc(C(C)(O)c3ccccc3)n2)cc1OC (centres undefined)	·	·	·	-4.8%
CCc1ccc(/C=N/NC(=O)c2cc(-c3ccncc3)nc3ccccc23)s1	8.6	-0.8%	-5.1	-15.8%
CN(C)c1ccc(/C=N/NC(=O)CCCO)cc1	63.4*	4.8%	41.4*	19.9%
Cc1nnc(SCC(=O)Nc2nsc(-c3ccc(C(C)(C)C)cc3)n2)s1	31.8	-0.7%	23.2*	41.8%
COc1ccccc1N1C(=O)c2ccc(C(=O)Nc3ccc(C(=O)O)cc3)cc2C1=O	15.5	89.1µM*	0.9	-5.6%
CC(C)(C)c1ccc(NC(=O)Nc2ccc(F)cc2)cc1	68.4*	·	42.0*	-36.9%
O=C(/C=C\c1ccccc1)Nc1ccc(NC(=O)c2ccco2)cc1	4.9	-18.9%	3.9	-21.3%
O=C(NNC(=O)c1ccccc1Br)c1cccc(Cl)c1	50.4*	10.3%	83.1*	30.0%
Oc1ccc(N=Cc2ccc(O)c(O)c2)cc1	28.9	22.4µM*	10.6	-15.7%
COc1cc(/C=N/NC(=O)CN(Cc2ccco2)S(=O)(=O)c2ccccc2)ccc1O	-3.7	-12.6%	17.7*	0.0%
Cc1cc(C(=O)OCC(=O)Nc2ccccc2F)c(C)o1	97.6*	6.8%	15.0*	49.1%
COc1ccc(CN2CCN(C3CCSCC3)CC2CCO)c(C)c1C (centres undefined)	9.9	35.5µM*	-1.3	-11.6%
O=C(NCc1ccco1)c1c2c(nc3ccccc13)CCC2	50.0	39.8µM*	2.6	4.9%
NC(=S)Nc1cccc(Cl)c1	1.0	17.8%	7.5	12.5%
COc1ccccc1NC(=O)c1cc(S(=O)(=O)N(C)C2CCCCC2)ccc1F	·	11.6%	·	-19.5%
O=C(/C=C/c1ccccc1)NCc1ccc2c(c1)OCO2	34.3	2.2%	22.1*	24.2%
Cc1ccc(CNC(=O)Cn2ccc3ccccc3c2=O)o1	-13.8	31.6µM*	1.0	-18.9%
O=C(Nc1ccccc1N1CCCCC1)c1ccc(F)cc1	-8.5	4.0%	-3.3	0.0%
Clc1ccc(/C=N\Nc2ccccc2)cc1	27.1*	?	11.8	44.3%
COCCCNC(=O)COc1ccc(Cl)c(C)c1	32.5	-0.8%	17.8*	43.2%
CC1CCCCC1NC(=O)Cn1cccc1C(=O)c1ccccc1 (centres undefined)	24.9	4.8%	15.5*	21.4%
Cc1ccc2oc(=O)n(CCNC(=O)Nc3ccc(C)c(F)c3)c2c1	·	3.1%	·	-21.1%
COc1cc([C@@H]2Nc3c(F)cccc3[C@@H]3C=CC[C@@H]32)cc(Br)c1OC	·	-1.2%	·	-16.2%
Cc1ccc2[nH]c(=O)c(CN(CCCO)S(=O)(=O)c3c(C)ccc4nsnc34)cc2c1	12.3	8.1%	-1.4	·
COc1ccc(Cn2c(C(=O)O)c(CNCC(C)c3ccccc3)c3ccc(OC)cc32)cc1 (centres undefined)	·	0.4%	·	-0.3%
SMILES	Shiga toxin inh	Sm TGR inh	CHX counter	FMDV inh
COc1cc(OC)cc(C(=O)Nc2cc3c(cc2N2CCCC2)n(C)c(=O)c(=O)n3C)c1	·	?	·	-12.5%
Cc1cccc(C)c1OCC(O)Cn1c2ccccc2c2ccccc21 (centres undefined)	-6.0	17.5%	-4.8	?
Cc1ccccc1CSCCNC(=O)COc1ccc(Cl)cc1	11.8	-10.1%	1.0	-10.7%
COc1ccc(OCC2c3cc(OC)c(OC)cc3CCN2C(=O)c2ccc(F)cc2)cc1 (centres undefined)	·	4.9%	·	0.0%
CCC(C)NC(=O)Cn1c(=O)n(-c2cc(OC)cc(OC)c2)c(=O)c2ccccc21 (centres undefined)	·	1.6%	·	0.0%
COc1cccc(N2C(=O)CSC23C(=O)N(CC(=O)Nc2cc(C)ccc2C)c2ccccc23)c1 (centres undefined)	·	-9.5%	·	-15.0%
Cc1ncc(CN2CCCC(C(=O)c3ccc(C(C)(C)C)cc3)C2)s1 (centres undefined)	43.6	0.0%	9.9*	?
CC(=O)c1sc(NC(=O)c2ccc3c(c2)OCO3)nc1C	81.6*	-7.6%	42.7*	4.0%
COc1ccc(SCC(=O)Nc2ccccc2Cl)cc1	13.5	9.3%	6.6	-1.7%
CCC(C)NC(=O)CSc1nc2n[nH]c(C)c2c(=N)n1-c1ccc(C)c(Cl)c1 (centres undefined)	·	-0.7%	·	-4.7%
CCN(CC)C(=O)OCCc1cc2ccccc2c(=O)o1	·	3.16µM*	·	9.4%
O=C(/C=C/c1ccc(-c2ccccc2[N+](=O)[O-])o1)c1ccco1	113.0*	35.5µM*	37.2*	-18.9%
CCOCCN1CCN(c2c3c(nc4cc(-c5ccc(F)cc5)nn24)CCC3)CC1	-6.6	-7.0%	-7.1	-5.6%
